Data from PubChem BioAssay (EPA / NIEHS).
Calls of active or inactive are those of the source. Rule for the calls: active = hit-call score of the fitted dose curve at least 0.9, where 1 is the maximum; inactive = score below 0.9.

Key:
[1] = ATG_PXRE_CIS: Attagene CIS-FACTORIAL HepG2 Assay for human Pregnane X Receptor Element (PXRE) (AID 2282957); conditions: HepG2 Attagene CIS-FACTORIAL PXRE reporter, mRNA; actives raise or lower the signal
In short: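 After a 24 h chemical incubation, total RNA from transfected HepG2 cells was reverse-transcribed and reporter cDNA amplified, FAM-labeled, HpaI-digested and sized by capillary electrophoresis. DMSO served as baseline for bidirectional curve fitting.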

[2] = ATG_RORE_CIS: Attagene CIS-FACTORIAL HepG2 Assay for human RAR-related Orphan Receptor Element (RORE) (AID 2282959); conditions: HepG2 Attagene cis-factorial RORE reporter, mRNA; actives raise or lower the signal
In short: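 Transient MRTU transfection of human HepG2 liver cells (FuGene 6); 24 h compound exposure; TriZol RNA, oligo(dT) RT, PCR, FAM labeling, HpaI cut, CE fragment analysis. DMSO = negative control/baseline.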

[3] = ATG_Sox_CIS: Attagene CIS-FACTORIAL HepG2 Assay for human SRY-box transcription factor (SOX) (AID 2282960); conditions: HepG2 Attagene cis-factorial SOX reporter, mRNA; actives raise or lower the signal
In short: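 Endogenous factor activity in human liver HepG2 cells carrying transfected cis-regulated reporter units. RNA taken 24 h post-dose, reverse-transcribed, PCR-amplified and sized by capillary electrophoresis. Gain or loss of signal fitted relative to DMSO.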

[4] = target: Transcription factor Sp1 (Homo sapiens) (UniProt P08047); test: ATG_Sp1_CIS: Attagene CIS-FACTORIAL HepG2 Assay for human Specificity Protein 1 (Sp1) (AID 2282961); conditions: HepG2 Sp1 cis-reporter transcription, actives raise or lower the signal
In short: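 Transient MRTU-transfected HepG2, 24 h compound exposure. Total RNA → oligo(dT) RT → PCR of reporter → 6-FAM primer extension → HpaI digest → CE. Endpoint fitted both directions vs DMSO.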

[5] = ATG_SREBP_CIS: Attagene CIS-FACTORIAL HepG2 Assay for human Sterol Regulatory Element Binding (SREBP) (AID 2282962); conditions: HepG2 Attagene cis-factorial SREBP reporter, mRNA; actives raise or lower the signal
In short: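 In this cis-format assay, HepG2 liver cells express reporters controlled by promoter elements responsive to native transcription factors. Exposure lasts 24 h; reporter mRNA fluorescence from capillary electrophoresis gives the signal, fitted bidirectionally against DMSO.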

[6] = target: Signal transducer and activator of transcription 3 (Homo sapiens) (UniProt P40763); test: ATG_STAT3_CIS: Attagene CIS-FACTORIAL HepG2 Assay for human Signal Transducer and Activator of Transcription 3 (STAT3) (AID 2282963); conditions: HepG2, Attagene cis-factorial STAT3 reporter transcription; actives raise or lower the signal
In short: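 Readout: fluorescent reporter mRNA fragments resolved by capillary electrophoresis. Setup: HepG2 transfected with MRTUs reporting endogenous transcription-factor activity, dosed 24 h. Gain or loss of signal fitted bidirectionally against DMSO control.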

[7] = ATG_TA_CIS: Attagene CIS-FACTORIAL HepG2 Assay for human TA Basal Promoter (AID 2282964); conditions: HepG2 Attagene CIS-factorial TA basal promoter reporter; actives raise or lower the signal
In short: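 Multiplexed mRNA reporter assay, HepG2, 24 h. Reporter cDNA amplified, 6-FAM primer-extended, HpaI-cut, CE-sized; DMSO = negative control and baseline.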

[8] = ATG_TCF_b_cat_CIS: Attagene CIS-FACTORIAL HepG2 Assay for human T-Cell-Factor with beta-catenin (TCF/b-cat) (AID 2282965); conditions: HepG2 TCF/beta-catenin cis-reporter transcription, actives raise or lower the signal
In short: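 Cells of the HepG2 line carry transiently transfected reporter units whose promoters respond to endogenous factors. Twenty-four hours post-dosing, reporter mRNA induction is measured by fluorescent RT-PCR and capillary electrophoresis, with DMSO as baseline.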

[9] = ATG_PPRE_CIS: Attagene CIS-FACTORIAL HepG2 Assay for human Peroxisome Proliferator-activated Response Element (PPRE) (AID 2282958); conditions: HepG2 PPRE cis-element reporter, Attagene transcription factor profiling; actives raise or lower the signal
In short: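 HepG2, transient MRTU transfection (cis promoter elements, endogenous TFs). 24 h dosing. RNA → oligo(dT) RT → PCR → 6-FAM primer extension → HpaI digest → CE. Bidirectional fit vs DMSO.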

Transcription factor Sp1 (Homo sapiens), sequence (P08047 whole entry, looked up): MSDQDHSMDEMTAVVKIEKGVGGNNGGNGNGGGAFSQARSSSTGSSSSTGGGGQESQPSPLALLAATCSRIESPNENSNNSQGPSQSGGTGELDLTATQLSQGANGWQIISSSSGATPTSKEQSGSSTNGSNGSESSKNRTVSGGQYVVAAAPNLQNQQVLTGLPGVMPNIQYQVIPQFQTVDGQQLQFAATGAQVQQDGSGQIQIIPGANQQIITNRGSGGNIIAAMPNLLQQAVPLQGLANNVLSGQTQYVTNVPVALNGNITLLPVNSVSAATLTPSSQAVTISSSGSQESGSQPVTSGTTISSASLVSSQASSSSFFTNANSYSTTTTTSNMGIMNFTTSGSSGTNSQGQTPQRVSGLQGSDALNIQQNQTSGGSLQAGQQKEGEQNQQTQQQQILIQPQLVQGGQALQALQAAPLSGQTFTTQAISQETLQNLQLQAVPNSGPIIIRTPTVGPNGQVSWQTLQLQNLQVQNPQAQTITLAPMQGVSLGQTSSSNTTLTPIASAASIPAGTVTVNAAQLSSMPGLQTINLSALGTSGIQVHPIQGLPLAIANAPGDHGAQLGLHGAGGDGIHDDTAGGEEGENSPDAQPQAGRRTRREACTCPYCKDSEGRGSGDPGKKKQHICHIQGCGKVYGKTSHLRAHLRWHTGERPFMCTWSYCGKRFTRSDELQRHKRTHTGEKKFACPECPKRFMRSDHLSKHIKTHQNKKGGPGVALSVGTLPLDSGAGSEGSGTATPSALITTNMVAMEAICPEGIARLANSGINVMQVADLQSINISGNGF
Signal transducer and activator of transcription 3 (Homo sapiens), sequence (P40763 whole entry, looked up, the tested form may be a part): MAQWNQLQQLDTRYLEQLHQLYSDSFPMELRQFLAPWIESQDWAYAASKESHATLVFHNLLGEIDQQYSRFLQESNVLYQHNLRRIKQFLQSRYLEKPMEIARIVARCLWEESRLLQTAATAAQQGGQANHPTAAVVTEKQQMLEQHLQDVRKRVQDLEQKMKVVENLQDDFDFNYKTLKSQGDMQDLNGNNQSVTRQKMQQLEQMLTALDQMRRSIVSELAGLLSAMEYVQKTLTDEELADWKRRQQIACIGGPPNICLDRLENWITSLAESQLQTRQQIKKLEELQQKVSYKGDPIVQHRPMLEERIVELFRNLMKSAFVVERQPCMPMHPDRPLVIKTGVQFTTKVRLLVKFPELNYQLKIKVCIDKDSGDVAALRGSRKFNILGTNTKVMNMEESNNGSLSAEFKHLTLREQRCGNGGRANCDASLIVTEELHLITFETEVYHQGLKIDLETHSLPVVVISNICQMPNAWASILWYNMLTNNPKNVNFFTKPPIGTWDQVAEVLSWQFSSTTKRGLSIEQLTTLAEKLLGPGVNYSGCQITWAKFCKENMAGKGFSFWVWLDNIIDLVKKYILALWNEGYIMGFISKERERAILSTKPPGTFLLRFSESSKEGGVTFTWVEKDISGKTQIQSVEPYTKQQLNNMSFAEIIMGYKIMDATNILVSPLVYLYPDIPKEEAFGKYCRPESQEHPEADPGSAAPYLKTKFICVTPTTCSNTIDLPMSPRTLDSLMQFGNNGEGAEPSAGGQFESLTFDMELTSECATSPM

Compound | AC50 [1] | outcome [2] | outcome [3] | outcome [4] | outcome [5] | outcome [6] | outcome [7] | outcome [8] | outcome [1] | outcome [9] | AC50 [3] | AC50 [4] | AC50 [2] | AC50 [8] | AC50 [9]
CC(C)(Oc1ccc(C2CC2(Cl)Cl)cc1)C(=O)O (stereo unspecified) | 41.1 µM (active) | inactive | inactive | inactive | inactive | inactive | inactive | inactive |  |  |  |  |  |  | 
O=S(=O)(O)CC(O)CCl (stereo unspecified) |  | inactive | inactive | inactive |  | inactive | inactive | inactive | inactive | inactive |  |  |  |  | 
CCCCCCCC/C=C\CCCCCCCC(=O)OCCO | 12.8 µM (active) | inactive | inactive | inactive | inactive | inactive | inactive | inactive |  | inactive |  |  |  |  | 
CCOC(=O)NNc1nncc2ccccc12 |  |  | inactive | inactive | inactive | inactive | inactive | inactive | inactive |  |  |  |  |  | 
Cc1cccc(OCCOc2cccc(C)c2)c1 |  | inactive | inactive |  |  | inactive | inactive | inactive | inactive | inactive |  |  |  |  | 
O=[N+]([O-])c1ccc(CO)cc1 | 5.54 µM (active) | inactive | inactive | inactive | inactive | inactive | inactive | inactive |  |  |  |  |  |  | 
C[Si](C)O[Si](C)(C)O[Si](C)(C)O[Si](C)C | 17 µM (active) | inactive | inactive | inactive | inactive | inactive | inactive | inactive |  |  |  |  |  |  | 
O=C1C=CC(=O)O1 |  | inactive |  | inactive | inactive | inactive | inactive | inactive | inactive |  |  |  |  |  | 
O=C(O)c1cc2ccccc2nc1C(=O)O |  | inactive | inactive | inactive | inactive | inactive | inactive | inactive | inactive | inactive |  |  |  |  | 
CC(=O)[C@H]1[C@H](C#N)C[C@H]2[C@@H]3CC=C4C[C@@H](O)CC[C@]4(C)[C@H]3CC[C@@]21C |  | inactive | inactive | inactive | inactive | inactive | inactive | inactive | inactive | inactive |  |  |  |  | 
Cc1ccc([N+](=O)[O-])cc1S(=O)(=O)O |  | inactive |  |  | inactive | inactive | inactive | inactive | inactive | inactive | 180 µM (active) | 156 µM (active) |  |  | 
O=Nc1ccc(O)cc1 |  | inactive |  | inactive | inactive | inactive | inactive | inactive | inactive | inactive |  |  |  |  | 
C=CC(=O)NC(C)(C)CS(=O)(=O)O |  | inactive | inactive | inactive |  | inactive | inactive | inactive | inactive | inactive |  |  |  |  | 
CN(C)c1ccc(C(=N)c2ccc(N(C)C)cc2)cc1 | 5.82 µM (active) |  |  | inactive |  | inactive | inactive |  |  | inactive |  |  | 1.28 µM (active) | 9.76 µM (active) | 
O=C(Nc1ccccc1)c1ccccc1O | 27.4 µM (active) | inactive | inactive | inactive | inactive | inactive | inactive | inactive |  |  |  |  |  |  | 100 µM (active)
OC1OCCOC1O (stereo unspecified) |  | inactive | inactive |  | inactive | inactive | inactive | inactive | inactive |  |  |  |  |  | 
CCC(C)(C)C1CCCCC1OC(C)=O (stereo unspecified) | 27.2 µM (active) | inactive |  | inactive | inactive | inactive | inactive | inactive |  | inactive |  |  |  |  | 
CCOC(=O)[C@H](C)O | 27.2 µM (active) | inactive | inactive | inactive | inactive | inactive | inactive | inactive |  |  |  |  |  |  | 
CC(C)(C)c1ccc(-c2ccc(C(C)(C)C)cc2)cc1 |  | inactive |  | inactive | inactive | inactive | inactive | inactive | inactive | inactive |  |  |  |  | 
CCOc1ccc(N)c([N+](=O)[O-])c1 |  | inactive | inactive | inactive | inactive | inactive | inactive | inactive | inactive | inactive |  |  |  |  | 
